Laboratory results: PubChem BioAssay (Tox21)
Values joined by “and” are separate entries in the source; they are usually repeats but may differ in a detail not shown here. Identical values can stand only once. Inconclusive results are not listed. Active and inactive are the calls of the source. Calls follow the shape of the dose curve; as a rule, active = well fitted activation curve with a large enough effect in the repeat runs; inconclusive = weak or mixed curves; inactive = no such curve, though single readings can be large or run the other way.

biological target: Nuclear receptor subfamily 1 group I member 3 (Homo sapiens) (UniProt Q14994); test: qHTS assay to identify small molecule agonists of the constitutive androstane receptor (CAR) signaling pathway (AID 1224839); conditions: HepG2 hCAR CYP2B6-luciferase, agonist mode, 24 h; series mostly up to 92.4 µM; activation: at the top concentration; also: nearly all actives have a fitted effect of over 15% in size;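 as to activation: HepG2 cells stably carrying human CAR and a CYP2B6 luciferase reporter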
Excerpt: National Center for Advancing Translational Sciences [NCATS] NIH Chemical Genomics Center [NCGC] U.S. Environmental Protection Agency [EPA] National Institutes of Environmental Health Sciences [NIEHS] National Toxicology Program [NTP] Assay overview: The constitutive androstane receptor (CAR) is a nuclear receptor which regulates multiple drug metabolizing enzymes (DMEs) and transporters. Activating CAR will generally increase the transcription and subsequent translation of CYP2B6 and CYP3A4. These two DMEs represent about 50% of the drug metabolizing potential in the body. […] Recently, there have also been studies performed indicating CARs role in energy metabolism and cancer therapy. Therefore, inducing CARs activity could have a potential effect on diabetes and cancer. Identifying environmental toxins and compounds which modulate CAR, through the use of the Tox21 10K compound collection, will be an important step in determining the toxicity and potential therapeutic effects these factors will have on the human body.
Assay Protocol Summary: A double-stable (hCAR and CYP2B6-2.2kb) transfected cell line, derived from human hepatoma (HepG2) cells, was utilized for the duration of the quantitative high-throughput screens. The HepG2-CYP2B6-hCAR cells suspended in DMEM culture medium supplemented with 10% FBS, 5 ug/mL blasticidin, 0.5 mg/mL geneticin, 100 U/mL penicillin and 100 ug/mL streptomycin were dispensed at 2500 cells/4 uL/well in 1536-well white solid bottom plates using a Multidrop Combi. After the assay plates were incubated at 37 C/5% CO2 for 4 hrs, 23 nL of compounds at 15 concentrations (from 5-48 columns) or positive control (from 1 to 4 columns) were transferred to the assay plates using a Pintool station. One uL of PK11195, was added using a Flying Reagent Dispenser to generate a final concentration of 0.75 uM PK11195 inside each well. After a 24 hr incubation period at 37 C/5% CO2, four uL of ONE-Glo reagent was added into the assay plates using a Flying Reagent Dispenser. After a 30 min incubation period at room temperature, the luminescence intensity in the assay plates was measured using a ViewLux plate reader.
% is scaled to controls: 0 for no effect and ±100 for the full control effect; potency is read from the fitted curve at half-maximal effect.

Chain of Nuclear receptor subfamily 1 group I member 3 (Homo sapiens) (Q14994 whole entry, looked up): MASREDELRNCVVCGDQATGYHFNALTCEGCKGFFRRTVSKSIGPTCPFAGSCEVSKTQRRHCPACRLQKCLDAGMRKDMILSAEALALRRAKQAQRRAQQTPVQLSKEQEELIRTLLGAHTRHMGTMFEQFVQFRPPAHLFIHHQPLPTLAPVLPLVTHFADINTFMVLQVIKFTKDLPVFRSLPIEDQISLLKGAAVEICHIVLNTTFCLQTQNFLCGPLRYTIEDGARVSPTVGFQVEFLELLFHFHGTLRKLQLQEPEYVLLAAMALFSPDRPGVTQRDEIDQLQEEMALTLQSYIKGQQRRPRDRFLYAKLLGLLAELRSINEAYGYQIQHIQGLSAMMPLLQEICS

Structure (SMILES) | activation | Potency
CCCC(C)(COC(N)=O)COC(N)=O | 0.0673% (inactive) | 
C[C@H]1CCCC(=O)CCC/C=C/c2cc(O)cc(O)c2C(=O)O1 |  | inactive
CN1C(=O)COc2c(C(=O)NC3CN4CCC3CC4)cc(Cl)cc21 (stereo not given) | -1.62% [at 42.5 µM] (inactive) | 
C1CN2CCC1CC2 | 0.798% [at 42.5 µM] (inactive) | 
CCCN1CCC[C@@H]2Cc3[nH]ncc3C[C@H]21 | 1.21% [at 42.5 µM] (inactive) | 
N=C(N)[Se] | -2.7% (inactive) | 
O=C(O)C(F)(F)C(F)(F)C(F)(F)C(F)(F)C(F)(F)C(F)(F)F | -3.64% (inactive) | 
C[C@H](N)C(=O)c1ccccc1 | -0.0453% (inactive) | 
CCN[C@@H](C)Cc1cccc(C(F)(F)F)c1 | -3.82% [at 42.5 µM] (inactive) | 
COP(=O)(O)OC | -5.55% (inactive) | 
O=S1(=O)OCCO1 | -1.68% (inactive) | 
Cn1c(N)nc2c3cccnc3ccc21 |  | 32.7 µM (active)
CCOC(=O)CC(SP(=S)(OC)OC)C(=O)OCC (stereo not given) |  | 21.7 µM (active) and 26.6 µM (active)
Cc1ccc2cc(C)ccc2c1 | -0.0186% (inactive) | 
Brc1c(Br)c(Br)c(Br)c(Br)c1Br | -2.38% [at 8.39 µM] (inactive) | 
NNCc1ccccc1 |  | 62.3 µM (active)
CCCC[N+](=O)[O-] | 0.0369% (inactive) | 
Cn1c(CCCC(=O)O)nc2cc(N(CCCl)CCCl)ccc21 | -4.54% [at 42.5 µM] (inactive) | 
ClCCN1CCCC1 | -1.44% [at 42.5 µM] (inactive) | 
O=C/C=C/c1ccco1 | -0.0039% (inactive) | 

Structure (SMILES) | activation | Potency
CC1N=C(N)OC1c1ccccc1 (stereo not given) | -0.125% (inactive) | 
COC(=O)c1ccc(CBr)cc1 |  | 31 µM (active)
CCCCCCCC(=O)Cl | -1.64% (inactive) | 
CCC(C)C(C)(COC(N)=O)COC(N)=O (stereo not given) | -3.03% [at 42.5 µM] (inactive) | 
Cc1ccc2c(c1)C1CN(C)CCC1N2 (stereo not given) | 2.22% [at 19 µM] (inactive) | 
O=C(Cl)C(Cl)(Cl)Cl | -0.452% (inactive) | 
CCN(CC)C1CCCCC1 | -0.0053% (inactive) | 
COc1ccccc1OC | 0.352% (inactive) | 
CC(O)CCl (stereo not given) | -1.61% (inactive) | 
Cc1cc(OC(=O)N(C)C)nn1C(=O)N(C)C | -2.71% (inactive) | 
ClCCCCCCCl | -1.66% (inactive) | 
O=P(O)(O)c1ccccc1 | 0.867% (inactive) | 
CCCC(C)C1(CC)C(=O)N=C(S)NC1=O (stereo not given) | -3% [at 42.5 µM] (inactive) | 
CCN(CC)CCOC(=O)C(O)(c1ccccc1)c1ccccc1 | -2.85% [at 42.5 µM] (inactive) | 
CC(C)c1ccc(O)cc1 | -3.46% (inactive) | 
CCC(=O)OC1(c2ccccc2)CCN(C)CC1 | -0.871% (inactive) | 
CN(C)C1CCCCC1 | -1.26% (inactive) | 
C#CCOC(=O)/C=C(C)/C=C/CC(C)CCCC(C)C (stereo not given) | 8.55% (inactive) | 
O=C(NC(=O)c1c(F)cccc1F)Nc1cc(Cl)c(F)c(Cl)c1F | 0.0206% (inactive) | 
CC(=O)OCC1=C(C(=O)O)N2C(=O)[C@@H](N)[C@H]2SC1 | 4.04% [at 19 µM] (inactive) | 
